For 18 compounds, inhibition results are on record in ChEMBL document CHEMBL3433997, “St. Jude Leishmania screening dataset” (2016).

Molecules are shown by their SMILES.

Holding throughout (type): functional
The target in assay [1] is Solute carrier family 2, facilitated glucose transporter member 1 (Homo sapiens) (UniProt P11166). The experiment in a line: ST_JUDE_LEISH: Cytotoxicity at 2uM final concentration against transgenic Leishmania Mexicana promastigotes LmGLUT1 that are glucose transport deficient and complemented with the human glucose transporter GLUT1. Activity is measured by DNA content using SYBR green in vitro.
Chain of Solute carrier family 2, facilitated glucose transporter member 1 (Homo sapiens) (P11166 whole entry): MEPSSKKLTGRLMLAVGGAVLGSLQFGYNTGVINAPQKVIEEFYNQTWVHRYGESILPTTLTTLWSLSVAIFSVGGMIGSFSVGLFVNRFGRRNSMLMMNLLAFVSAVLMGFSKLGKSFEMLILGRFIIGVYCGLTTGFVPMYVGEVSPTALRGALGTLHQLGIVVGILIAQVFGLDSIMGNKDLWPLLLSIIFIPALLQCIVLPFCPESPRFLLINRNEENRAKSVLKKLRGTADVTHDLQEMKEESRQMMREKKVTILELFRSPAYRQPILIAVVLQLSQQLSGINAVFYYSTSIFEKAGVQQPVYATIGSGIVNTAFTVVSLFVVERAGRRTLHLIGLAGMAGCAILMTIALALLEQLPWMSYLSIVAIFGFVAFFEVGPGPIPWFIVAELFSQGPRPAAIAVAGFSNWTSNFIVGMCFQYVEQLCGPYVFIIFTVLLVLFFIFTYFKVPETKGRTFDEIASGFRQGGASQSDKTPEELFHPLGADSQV

Assay [2] has as its target Hexose transporter 1 (Plasmodium falciparum) (UniProt O97467). As to the kind of experiment: ST_JUDE_LEISH: Cytotoxicity at 2uM final concentration against transgenic Leishmania Mexicana promastigotes LmPfHT that are glucose transport deficient and complemented with the Plasmodium falciparum hexose transporter. Activity is measured by DNA content using SYBR green in vitro.

Assay [3] deals with Glucose transporter (Leishmania mexicana) (UniProt O61059). As to the kind of experiment: ST_JUDE_LEISH: Cytotoxicity at 2uM final concentration against transgenic Leishmania Mexicana promastigotes LmGT2 that are glucose transport deficient and complemented with the L. Mexicana glucose transporter 2. Activity is measured by DNA content using SYBR green in vitro.

For the compound `COc1cccc(NC(=O)c2ccc(NCCCN3CC(C)CC(C)C3)c([N+](=O)[O-])c2)c1` (centres undefined), the inhibition in assay [1] worked out at 6.83%; in assay [2] it was 2.93%; in assay [3], 3.43%.

Consider `CC(C)C[C@@H](NC(=O)NC1CCC(CCN2C3CCC2CC(OC(=O)C(CO)c2ccccc2)C3)CC1)C(O)(c1ccccc1)c1ccccc1` (some centres undefined), for which the inhibition in assay [1] is 3.28%; in assay [2], 2.19%; in assay [3], 0.94%.

For the compound `CC[C@H]1CN(CCCC(=O)c2ccccc2)CC[C@H]1CCCc1ccnc2ccc(OC(=O)c3ccccc3)cc12`, the inhibition in assay [1] was 4.64%; in assay [2], 5.86%; in assay [3], 2.72%.

In the case of `O=C(Nc1cccc(CN2CCN(Cc3ccc(O)cc3)CC2)c1)c1ccc(Cl)c(Cl)c1`, the figures for the inhibition in assay [1], in assay [2] and in assay [3] were 3.5%, 5.27% and 2.47%, respectively.

Regarding `Cc1ccc(NC(=O)c2ccc(CN3CCCN(Cc4cccc(O)c4)CC3)cc2)cc1C`, the inhibition in assay [1] came out at 0.9%; in assay [2], 0.45%; in assay [3] it was 4.65%.

Take `CCCCCCCCN1CCCN(C(=O)c2cccc(NC(=O)Nc3ccc4ccccc4c3)c2)CC1`: the inhibition in assay [1] is 0.2%; in assay [2], -0.59%; in assay [3], -0.77%.

For the compound `Cc1cc(N[C@@H](Cc2ccccc2)C(=O)Nc2ccccc2)nc(Nc2ccccc2)n1`, the results for the inhibition in assay [1], in assay [2] and in assay [3] were 5.97%, 5.91% and -0.05%, respectively.

Regarding `CCC(C)(C)c1ccc(Oc2ccc(NC(=O)Nc3ccc(Cl)c(Cl)c3)cc2)cc1`, the inhibition in assay [1] was found to be 1.75%; in assay [2], 1.24%; in assay [3] it was 1.26%.

Take `CCCCCCCn1c(=N)n(CC(O)c2ccc(Cl)c(Cl)c2)c2ccccc21` (centres undefined): the inhibition in assay [1] is 8.14%; in assay [2], 7.92%; in assay [3], 13.2%.

`CC(C)(C)C1=CC(=NNC(=O)c2ccncc2)C=C(C(C)(C)C)C1=O`: the inhibition was 11.8% in assay [1], 14% in assay [2] and -0.13% in assay [3].

Take `CCCCNCc1ccc(-c2nc(CN(CCCn3ccnc3)C(=O)NC3CC3c3ccccc3)cs2)cc1` (centres undefined): the inhibition in assay [1] is 3.77%; in assay [2], 3.79%; in assay [3] it was 4.29%.

On to `OC(CNc1ccnc(Nc2cccc(Cl)c2)n1)c1cccc(C(F)(F)F)c1` (centres undefined), for which the inhibition in assay [1] was determined as 14.4%; in assay [2], 11.6%; in assay [3], 4.06%.

For `C#CCNCc1ccc(-c2cccc(-c3nc4cccc(C)c4[nH]3)c2)cc1`, the results for the inhibition in assay [1], in assay [2] and in assay [3] were 6.77%, 4.1% and 3.18%, respectively.

Regarding `CCc1ccc(CN2CCC(CNC(=O)c3cc(-c4cccc(C(F)(F)F)c4)cs3)C2)cc1` (centres undefined), the inhibition in assay [1] was -2.78%; in assay [2] it was -0.98%; in assay [3] it was -1.61%.

Regarding `CCn1c(-c2nonc2N)nc2c(-c3cccc(NC(=O)Nc4ccccc4Cl)c3)ncc(OCCCN)c21`, the inhibition in assay [1] was -1.06%; in assay [2] it was -1.1%; in assay [3], -0.34%.

Turning to `O=C(Nc1cccc(-c2ccc(-c3nc4ccccc4[nH]3)cc2)c1)c1ccncc1`, the inhibition in assay [1] was found to be 8.95%; in assay [2], 4.33%; in assay [3] it was 2.5%.

Consider `COc1ccc(N2C(N)=NC(N)=NC2(C)C)cc1OC`, for which the inhibition is 3.76% in assay [1], 5.41% in assay [2] and 5.83% in assay [3].

Consider `COc1ccc(CCNCCCCCCNCCc2ccc(-c3ccccc3)cc2)cc1OC`, for which the figures for the inhibition in assay [1], in assay [2] and in assay [3] were 92.8%, 94.9% and 49.7%, respectively.

What is called inhibition is the relative decrease from the control value, in per cent.
